The supplement of paper PMC13380429
Counter-ions that a name gives are not always drawn.

System: Vero E6 infected with SARS-CoV-2
Assay: inhibition of SARS-CoV-2 cytopathic effect; higher = more antiviral protection, active = above 15
Conditions: 48 h

Measured: inhibition of SARS-CoV-2 cytopathic effect

COc1cc(C[C@H]2C(=O)OC[C@@H]2Cc2ccc(OC)c(OC)c2)ccc1O [arctigenin]
inactive: 1 nM -2.79% | 8.33 nM 0.36% | 100 nM -2.78% | 833.33 nM 0.01% | 10000 nM 2.1%

O=C1OC(CN2CCOCC2)CN1/N=C/c1ccc([N+](=O)[O-])o1 (stereo not given) [furaltadone]
inactive: 1 nM -10.1% | 8.33 nM -5.96% | 100 nM -8.17% | 833.33 nM -6.67% | 10000 nM -6.1%

O=C(NO)c1ccc2[nH]c(=O)c(CCCc3ccccc3)nc2c1
inactive: 1 nM 1.82% | 8.33 nM 3.66% | 100 nM 0.97% | 833.33 nM 1.93% | 10000 nM -2.66%

CC(C)c1cc(C(=O)N2Cc3ccc(CN4CCN(C)CC4)cc3C2)c(O)cc1O
inactive: 1 nM -1.87% | 8.33 nM -3.96% | 100 nM -5.27% | 833.33 nM -1.1% | 10000 nM 0.31%

NCCCNCCCCNCCCN [spermine]
inactive: 1 nM 1.74% | 8.33 nM -5.72% | 100 nM -0.71% | 833.33 nM -2% | 10000 nM 2.37%

NC(N)=Nc1nc(CSCCN/C=N/S(=O)(=O)c2ccc(Br)cc2)cs1 [ebrotidine]
inactive: 1 nM -0.49% | 8.33 nM 1.21% | 100 nM 5.48% | 833.33 nM -0.19% | 10000 nM -2.58%

Cc1ccccc1NC(=O)Nc1ccc(CC(=O)N(C)[C@@H](CC(C)C)C(=O)NCC[C@H](NC(=O)[C@@H]2CCCN2S(=O)(=O)c2cc(Cl)cc(Cl)c2)C(=O)O)cc1
inactive: 1 nM -1.88% | 8.33 nM 0.66% | 100 nM -0.65% | 833.33 nM 0.17% | 10000 nM -3.63%

OCc1c[nH]c2ccccc12 [indole-3-carbinol]
inactive: 1 nM -1.46% | 8.33 nM 0.47% | 100 nM -3.76% | 833.33 nM -0.69% | 10000 nM -14.3%

Cn1nnc(-c2ccc(-c3ccc(N4C[C@H](COP(=O)(O)O)OC4=O)cc3F)cn2)n1 [tedizolid-phosphate]
inactive: 1 nM -1.65% | 8.33 nM -1.24% | 100 nM -0.65% | 833.33 nM 1.74% | 10000 nM 1.44%

CCOCCn1c(C2CCN(CCc3ccc(C(C)(C)C(=O)O)cc3)CC2)nc2ccccc21 [bilastine]
inactive: 1 nM -1.57% | 8.33 nM -0.88% | 100 nM -1.39% | 833.33 nM -1.14% | 10000 nM -0.38%

CC(C)n1c(=O)n(C(=O)N[C@H]2C[C@H]3CC[C@@H](C2)N3C)c2ccccc21
inactive: 1 nM 3% | 8.33 nM 1.63% | 100 nM -0.05% | 833.33 nM -0.36% | 10000 nM -2.53%

N#CN1CCCC1 [pyrrolidine-1-carbonitrile]
inactive: 1 nM 3.76% | 8.33 nM 2.93% | 100 nM -2% | 833.33 nM 1.38% | 10000 nM 2.45%

Nc1ccn([C@H]2C[C@H](O)[C@@H](CO)O2)c(=O)n1 [torcitabine]
inactive: 1 nM -1.42% | 8.33 nM -0.61% | 100 nM 0.39% | 833.33 nM -0.39% | 10000 nM 1.92%

COc1cccc2c1C(=O)c1c(O)c3c(c(O)c1C2=O)C[C@@](O)(C(=O)CO)C[C@@H]3O[C@H]1C[C@H](N)[C@@H](O)[C@H](C)O1 [Epirubicin Hydrochloride]
inactive: 1 nM 1.23% | 8.33 nM 1.09% | 100 nM 0.605% | 833.33 nM 1.46% | 10000 nM -4.63%

Clc1ccc(CCCOCCCN2CCCCC2)cc1 [pitolisant]
inactive: 1 nM 1.67% | 8.33 nM 1.19% | 100 nM -1.62% | 833.33 nM -2.26% | 10000 nM -0.08%

N#C/C(=C\c1cn(-c2ccccc2)c2ccccc12)C(=O)O
inactive: 1 nM -0.26% | 8.33 nM -0.12% | 100 nM -0.58% | 833.33 nM 1.6% | 10000 nM -2.52%

CC(CNC1CCCCC1)OC(=O)c1ccccc1 (stereo not given) [hexylcaine]
inactive: 1 nM 2.92% | 8.33 nM -0.38% | 100 nM -0.1% | 833.33 nM -11% | 10000 nM -2.93%

c1cc2c(cc1[C@H]1OC[C@H]3[C@@H]1CO[C@@H]3c1ccc3c(c1)OCO3)OCO2 [sesamin]
inactive: 1 nM -1.62% | 8.33 nM -0.09% | 100 nM -0.37% | 833.33 nM 0.48% | 10000 nM -1.08%
